We go through twelve sequences from paper PMC8384837, “Expanding the binding specificity for RNA recognition by a PUF domain”.

What all share (assay): yeast three-hybrid, YBZ-1, SC-Leu-His + 0.5 mM 3-AT, 4 days
What all share (conditions): tags: N-Gal4 AD-HA kept; label: inside an RPR1-promoter hybrid RNA with tandem MS2 sites; ssRNA

For assay [1], the target named is PUM1 PUF domain R1-QWK (Homo sapiens, UniProt Q14671 828-1176, S863Q;R864W;Q867K). The method in brief:
(§1)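 Sequencing with Illumina followed PCR amplification of the repeat regions from transformants grown four days on SC-Leu (input) or SC-Leu-His + 0.5 mM 3-AT (selection). The transformants were strain YBZ-1 with a LexA–MS2 coat fusion and a HIS3 reporter, carrying Pumilio-1 PUF domain libraries and matching RNA elements. The interaction score is the log change in variant frequency from input to selection, computed in log2 with a pseudocount of 1 for absent variants.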

The target of assay [2] is PUM1 PUF domain R1-RRA (Homo sapiens, UniProt Q14671 828-1176, S863R;Q867A). The method in brief: as §1
For assay [3], the target named is PUM1 PUF domain R1-RLM (Homo sapiens, UniProt Q14671 828-1176, S863R;R864L;Q867M). The method in brief: as §1
The target of assay [4] is PUM1 PUF domain R5-RSQ (Homo sapiens, UniProt Q14671 828-1176, C1007R;R1008S). The method in brief: as §1
The target of assay [5] is PUM1 PUF domain R5-RCV (Homo sapiens, UniProt Q14671 828-1176, C1007R;R1008C;Q1011V). The method in brief: as §1
The target in assay [6] is PUM1 PUF domain R5-RHV (Homo sapiens, UniProt Q14671 828-1176, C1007R;R1008H;Q1011V). The method in brief:
as §1

The target of assay [7] is PUM1 PUF domain R5-RMG (Homo sapiens, UniProt Q14671 828-1176, C1007R;R1008M;Q1011G). The procedure, abridged:
as §1

The target of assay [8] is PUM1 PUF domain R3-RRS (Homo sapiens, UniProt Q14671 828-1176, C935R;Q939S). The procedure, abridged:
as §1

Assay [9] addresses PUM1 PUF domain R3-VFY (Homo sapiens, UniProt Q14671 828-1176, C935V;R936F;Q939Y). The procedure, abridged: as §1
The target of assay [10] is PUM1 PUF domain R3-EFT (Homo sapiens, UniProt Q14671 828-1176, C935E;R936F;Q939T). The method in brief: as §1
Assay [11] addresses PUM1 PUF domain R8-HWV (Homo sapiens, UniProt Q14671 828-1176, N1122H;Y1123W;Q1126V). The procedure, abridged: as §1
The target in assay [12] is PUM1 PUF domain R5-EAC (Homo sapiens, UniProt Q14671 828-1176, C1007E;R1008A;Q1011C). The procedure, abridged:
as §1

Assay [13] concerns the target T1, PUM1 PUF domain R6-IWL (Homo sapiens, UniProt Q14671 828-1176, N1043I;Y1044W;Q1047L).
T1 sequence: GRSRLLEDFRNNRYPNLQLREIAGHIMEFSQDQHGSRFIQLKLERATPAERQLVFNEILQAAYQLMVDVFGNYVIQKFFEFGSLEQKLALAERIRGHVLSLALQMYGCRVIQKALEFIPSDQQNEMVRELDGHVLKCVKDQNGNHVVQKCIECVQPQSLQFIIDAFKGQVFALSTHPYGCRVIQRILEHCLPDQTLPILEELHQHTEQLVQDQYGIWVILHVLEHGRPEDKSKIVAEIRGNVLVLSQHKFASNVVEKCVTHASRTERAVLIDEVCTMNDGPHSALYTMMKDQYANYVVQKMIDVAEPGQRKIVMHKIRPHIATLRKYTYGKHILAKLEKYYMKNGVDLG
The procedure, abridged: as §1

For assay [14], the target named is T2, PUM1 PUF domain R6-HHR (Homo sapiens, UniProt Q14671 828-1176, N1043H;Y1044H;Q1047R).
T2 sequence: T1 sequence with I216H, W217H, L220R
The method in brief: as §1

Assay [15] deals with PUM1 PUF domain R4-SRM (Homo sapiens, UniProt Q14671 828-1176, N971S;H972R;Q975M). The method in brief: as §1
Assay [16] has as its target PUM1 PUF domain R4-EPS (Homo sapiens, UniProt Q14671 828-1176, N971E;H972P;Q975S). The method in brief: as §1
The target in assay [17] is PUM1 PUF domain R4-GHF (Homo sapiens, UniProt Q14671 828-1176, N971G;Q975F). The method in brief: as §1
The target in assay [18] is PUM1 PUF domain R4-ANS (Homo sapiens, UniProt Q14671 828-1176, N971A;H972N;Q975S). The procedure, abridged: as §1
For assay [19], the target named is PUM1 PUF domain R4-GCC (Homo sapiens, UniProt Q14671 828-1176, N971G;H972C;Q975C). The procedure, abridged:
as §1

Assay [20] addresses PUM1 PUF domain R4-CNA (Homo sapiens, UniProt Q14671 828-1176, N971C;H972N;Q975A). The procedure, abridged: as §1

Positions count from the first letter of the chain named.

For the sequence “GGCUAGAACUAGUGGAUCCCCCGGCGCCCGGCGGCUCGAGCCCGGGUAAGUGUAAAUCGUCUGCAUGCCGCCGGGCGCCAUGCCUGCAGGUCGACUCUAGAAAACAUG”, the binding signal in assay [1] is 5.98 log2 enrichment (interaction score); in assay [2], 2.68 log2 enrichment (interaction score); in assay [3], 3.34 log2 enrichment (interaction score).
For the sequence “GGCUAGAACUAGUGGAUCCCCCGGCGCCCGGCGGCUCGAGCCCGGGUAAGUGUCAAUAGUCUGCAUGCCGCCGGGCGCCAUGCCUGCAGGUCGACUCUAGAAAACAUG”, the binding signal in assay [4] was 4.6 log2 enrichment (interaction score); in [5], 2.81 log2 enrichment (interaction score); in assay [6], 5.74 log2 enrichment (interaction score); in assay [7] it was 2.42 log2 enrichment (interaction score).
For “GGCUAGAACUAGUGGAUCCCCCGGCGCCCGGCGGCUCGAGCCCGGGUAAGUGUAAUUAGUCUGCAUGCCGCCGGGCGCCAUGCCUGCAGGUCGACUCUAGAAAACAUG”, the binding signal in assay [8] was 3.9 log2 enrichment (interaction score); in assay [9], 5.89 log2 enrichment (interaction score); in assay [10] it was 2.45 log2 enrichment (interaction score).
Turning to “GGCUAGAACUAGUGGAUCCCCCGGCGCCCGGCGGCUCGAGCCCGGGUAAGUGUUAAUAGUCUGCAUGCCGCCGGGCGCCAUGCCUGCAGGUCGACUCUAGAAAACAUG”, the figures for the binding signal in [4] and in [6] were 4.05 log2 enrichment (interaction score) and 5.95 log2 enrichment (interaction score), respectively.
For “GGCUAGAACUAGUGGAUCCCCCGGCGCCCGGCGGCUCGAGCCCGGGUAAGCGUAAAUAGUCUGCAUGCCGCCGGGCGCCAUGCCUGCAGGUCGACUCUAGAAAACAUG”, the binding signal in assay [11] was 4.26 log2 enrichment (interaction score).
Take “GGCUAGAACUAGUGGAUCCCCCGGCGCCCGGCGGCUCGAGCCCGGGUAAGUGUAAAUGGUCUGCAUGCCGCCGGGCGCCAUGCCUGCAGGUCGACUCUAGAAAACAUG”: the binding signal in assay [3] was 1.69 log2 enrichment (interaction score).
Turning to “GGCUAGAACUAGUGGAUCCCCCGGCGCCCGGCGGCUCGAGCCCGGGUAAGUGUGAAUAGUCUGCAUGCCGCCGGGCGCCAUGCCUGCAGGUCGACUCUAGAAAACAUG”, the binding signal in assay [12] was 3.49 log2 enrichment (interaction score).
Regarding “GGCUAGAACUAGUGGAUCCCCCGGCGCCCGGCGGCUCGAGCCCGGGUAAGUGUAAGUAGUCUGCAUGCCGCCGGGCGCCAUGCCUGCAGGUCGACUCUAGAAAACAUG”, the binding signal in [10] is 3.92 log2 enrichment (interaction score).
For “GGCUAGAACUAGUGGAUCCCCCGGCGCCCGGCGGCUCGAGCCCGGGUAAGUGUAAAUAGUCUGCAUGCCGCCGGGCGCCAUGCCUGCAGGUCGACUCUAGAAAACAUG”, the binding signal was 1.05 log2 enrichment (interaction score) in assay [4]; 3.09 log2 enrichment (interaction score) in assay [13]; 5.44 log2 enrichment (interaction score) in assay [14]; 3.86 log2 enrichment (interaction score) in [15]; 2.87 log2 enrichment (interaction score) in assay [6]; 6.12 log2 enrichment (interaction score) in [9]. Also, the binding signal in [16] is 3.28 log2 enrichment (interaction score); in [10], 4.71 log2 enrichment (interaction score); in assay [17] it was 4.42 log2 enrichment (interaction score); in assay [18] it was 2.16 log2 enrichment (interaction score); in [19], 1.5 log2 enrichment (interaction score); in [11], 3.05 log2 enrichment (interaction score).
On to “GGCUAGAACUAGUGGAUCCCCCGGCGCCCGGCGGCUCGAGCCCGGGUAAGUGUACAUAGUCUGCAUGCCGCCGGGCGCCAUGCCUGCAGGUCGACUCUAGAAAACAUG”, for which the binding signal was 2.16 log2 enrichment (interaction score) in [15], 2.23 log2 enrichment (interaction score) in assay [18], 2.26 log2 enrichment (interaction score) in assay [20] and 1.75 log2 enrichment (interaction score) in [19].
For the sequence “GGCUAGAACUAGUGGAUCCCCCGGCGCCCGGCGGCUCGAGCCCGGGUAAGUGUAAAUUGUCUGCAUGCCGCCGGGCGCCAUGCCUGCAGGUCGACUCUAGAAAACAUG”, the binding signal is 1.49 log2 enrichment (interaction score) in assay [2] and 3.95 log2 enrichment (interaction score) in assay [3].
In the case of “GGCUAGAACUAGUGGAUCCCCCGGCGCCCGGCGGCUCGAGCCCGGGUAAGUGUAUAUAGUCUGCAUGCCGCCGGGCGCCAUGCCUGCAGGUCGACUCUAGAAAACAUG”, the binding signal in assay [15] is 2.54 log2 enrichment (interaction score); in [18], 2.51 log2 enrichment (interaction score); in assay [20] it was 1.78 log2 enrichment (interaction score); in [19], 3.64 log2 enrichment (interaction score).
